Experimental data as given in PubChem BioAssay (NCATS).
Results filed as inconclusive are left out. The source made the active and inactive calls. Unless noted, the call rests on the fitted dose curve; in most records, active means well fitted curve in the direction sought with a large enough effect; inconclusive means small, poorly fitted or top-dose-only effect, or another doubt; inactive means no such curve, though single readings can be large; an effect the other way counts as inactive or inconclusive.

Columns and labels:
[1] = Validation of Assay for Modulators of Lamin A Splicing (AID 1459; active means well fitted curve in the direction sought with a large enough effect in the signal ratio; the % refers to the signal ratio;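 further: cells exposed to compound for two days before reading; 0% is about no effect; ratio rise marks activators and ratio drop marks inhibitors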)
Summary of the method: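 Dual-reporter HeLa S3 line (lamin A-EGFP minigene, DsRed2) treated with compounds 48 hrs, 0.5% DMSO final. Endpoint: EGFP/DsRed2 total intensity ratio from laser-scanning microplate cytometry.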

[2] = molecular target: DNA repair nuclease/redox regulator APEX1 (Homo sapiens) (UniProt P27695); test: qHTS Validation Assay for Inhibitors of the Human Apurinic/apyrimidinic Endonuclease 1 (APE1) (AID 1705;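 further: TAMRA fluorescence gain over two minutes as APE1 cuts a quenched THF abasic duplex; on the % scale 0 is the no-effect control and ±100 the full control effect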)
Summary of the method: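 Substrate: 50 nM final fluorophore/quencher THF-abasic duplex. Enzyme preincubated with compounds 15 min, RT. Progress derived from fluorescence difference, third minus first kinetic read.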

[3] = molecular target: Endonuclease 4 (Escherichia coli (strain K12)) (UniProt P0A6C1); test: Counterscreen for APE1 Inhibitors: qHTS Validation Assay for Inhibitors of Endonuclease IV (AID 1708); further: on the % scale 0 is the no-effect control and ±100 the full control effect
Summary of the method: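 qHTS concentration-response format; LOPAC1280 tested under APE1-screen conditions. 2 nM enzyme, 15 min compound preincubation at RT, then 50 nM TAMRA/BHQ-2 abasic substrate; kinetic fluorescence read, three reads at 60 s intervals.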

[4] = molecular target: ATP-dependent DNA helicase Q1 (Homo sapiens) (UniProt P46063); test: qHTS Validation Assay for Inhibitors of RecQ-Like Dna Helicase 1 (RECQ1) (AID 2353);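 further: plate controls were DMSO vehicle for no effect and enzyme-free control for full effect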
Summary of the method: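 50 nM RECQ1T1 preincubated 15 min with compound in Tris pH 8.0 buffer with MgCl2, DTT, Tween-20 and 2.5 ug/ml poly(dI-dC); started with 200 nM TAMRA/BHQ-2 forked duplex and 2 mM ATP. Unwinding read as fluorescence (525/598 nm), two reads 2 h apart.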

[5] = Cytometric Cell-Based qHTS for Inhibitors of the mTORC1 Signaling Pathway in MEF (Tsc2-/-, p53-/-) Cells (AID 2660);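 further: Tsc2 and p53 null MEFs carrying empty vector with compound for 24 h; percent of cells above a phospho-rpS6 to PI ratio cutoff in each well; plate controls were DMSO for no effect and rapamycin for full effect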
Summary of the method: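 Readout: Alexa-488 phospho-rpS6 (Ser235/236) intensity divided by PI intensity, thresholded against 7.5 nM rapamycin wells and reported as % positive cells. PI cell count served as the viability measure. Compound exposure was 24 hrs at 37 degree Celsius.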

[6] = High Content Imaging Cell-Based qHTS for Inhibitors of the mTORC1 Signaling Pathway in MEF (Tsc2-/-, p53-/-) Cells (AID 2666); conditions: at 38.3 µM (top of the series);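 further: percent of cells scored positive for phospho-rpS6 Ser235/236 immunostaining by imaging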
Summary of the method: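 Cells were plated, dosed with compound after 24 hrs, and incubated another 24 hrs at 37 degree Celsius. Fixed cells were immunostained for phospho-rpS6 Ser235/236 and counterstained, and the normalized signal was scored as % active cells against rapamycin and DMSO controls.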

[7] = High Content Imaging Cell-Based qHTS for Inhibitors of the mTORC1 Signaling Pathway in MEF Cells (AID 2667);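 further: Tsc2-/- p53-/- MEFs stably re-expressing wild-type Tsc2 exposed 24 h; plate controls were DMSO wells for no effect and rapamycin control wells for full effect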
Summary of the method: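 Immunofluorescence for rpS6 phosphorylation in MEFs of Tsc2-/-, p53-/- background rescued with WT Tsc2. Compound exposure lasted 24 hrs. Inhibition was scored against rapamycin-treated control wells.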

[8] = Validation screen for small molecules that induce DNA re-replication in MCF 10A normal breast cells (AID 463097); further: 0% is about no effect; nearly all actives have a fitted effect of over 60% in size
Summary of the method: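 Following 48 hr compound incubation (37 C, 5% CO2), MCF 10A cells receive Hoechst for 40 min at 37 C. Nuclei are then scanned (excitation 405 nm, emission 500-530 nm) for total fluorescence intensity.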

[9] = molecular target: Ubiquitin carboxyl-terminal hydrolase 2 (Homo sapiens) (UniProt O75604); test: qHTS Validation Assay for Inhibitors of Ubiquitin-specific Protease USP2a Using CHOP2 as the Reporter (AID 463106);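 further: plate controls were DMSO for no effect and full inhibition by NEM for full effect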
Summary of the method: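 10nM USP2 core + cpd, 30min RT; add 25nM Ub-CHOP2/25nM substrate; 60min RT; FI 485/531nm. Buffer Tris pH 8.0, CaCl2, BME, CHAPS. Norm. to NEM = 100% inhibition; time-zero read flags fluorescent artifacts.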

[10] = molecular target: Tumor susceptibility gene 101 protein (Homo sapiens) (UniProt Q99816); test: qHTS Validation Assay for Iinhibitors of HIV-1 Budding by Blocking the Interaction of PTAP/TSG101 (AID 485342; calls by dose curve; further: 0% is about no effect)
Summary of the method: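 Compound wells held the Tsg101 binding domain (10 uM) and a FITC-conjugated PTAP peptide (50 nM) in buffer at pH 7.5 containing 0.15 M NaCl and 0.01% Tween 20; polarization was recorded after 20 min, r.t.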

[11] = molecular target: Beta-2 adrenergic receptor (Homo sapiens) (UniProt P07550); test: qHTS validation assay of beta-arrestin-biased ligands of beta2-adrenergic receptor (AID 485366); further: 0% is about no effect
Summary of the method: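 Tango cells (recombinant beta2-AR with recombinant beta-arrestin; recruitment releases tTA driving luciferase) were treated with compounds titrated up to 46 microM for 18 hr at 37 degrees C. Luminescence gave %Activity, and concentration-response curves were curve-classified.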

[12] = molecular target: Thioredoxin reductase 1, cytoplasmic (Rattus norvegicus) (UniProt O89049); test: qHTS Assay for Substrates of Mammalian Selenoprotein Thioredoxin Reductase 1 (TrxR1) (AID 488772);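 further: NADPH fluorescence in the first read after selenite addition and not the 8 min delta; 0% is about no effect; a drop in NADPH fluorescence below the no-compound background marks a TrxR1 substrate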
Summary of the method: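 Quantitative HTS in Tris-HCl buffer at pH 7.5 with EDTA and Tween-20, using rat TrxR1, 400 uM NADPH and 400 uM selenite (final). A fall in initial NADPH fluorescence relative to background marked substrate behaviour.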

[13] = molecular target: Flap endonuclease 1 (Homo sapiens) (UniProt P39748); test: qHTS Validation Assay for the Inhibitors of Human Flap endonuclease 1 (FEN1) (AID 488816); further: on the % scale 0 is the no-effect control and ±100 the full control effect
Summary of the method: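 Readings taken at 0 and 15 min after starting the reaction with 50 nM (final) substrate supplied the signal. Compounds had first sat with 10 nM FEN1 reagent for 15 min at room temperature. Values come from Hill-equation concentration-response fits.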

[14] = molecular target: M-phase phosphoprotein 8 (Homo sapiens) (UniProt Q99549); test: qHTS Validation Assay for Inhibitors for MPP8 Chromodomain Interactions with Methylated Histone Tails (AID 488949);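 further: 50 nM MPP8 with 50 nM peptide preformed then compounds added for 30 min; AlphaScreen signal from MPP8 chromodomain bound to biotinylated H3K9me3 peptide; top concentration of the series differs between compounds; on the % scale 0 is the no-effect control and ±100 the full control effect; nearly all actives have a fitted effect of over 55% in size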
Summary of the method: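 Chemiluminescent proximity assay: histidine-tag capture via nickel acceptor beads, biotin peptide via streptavidin donor beads. Protein and peptide each at 50 nM, pH 7.4, with 30 min incubations at room temperature for complex formation, compound exposure and bead binding.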

[15] = molecular target: Transient receptor potential cation channel subfamily V member 1 (Homo sapiens) (UniProt Q8NER1); test: HTS Assay for Compounds that Act as Enhancers of the Vanilloid Receptor 1 (AID 488979); further: 0% is about no effect
Summary of the method: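 Calcium influx kinetics via Fluo-8 (480/520 nm) in TRPV1-expressing cells, 2000/well cultured overnight at 35.5C. Compound-alone read 3 min (agonist phase), followed by EC20 capsaicin challenge for 2 min (enhancer phase).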

[16] = molecular target: Thyrotropin receptor (Homo sapiens) (UniProt P16473); test: qHTS Assay for Antagonists of the Thyroid Stimulating Hormone Receptor (AID 488980); further: 0% is about no effect
Summary of the method: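 Inhibition of TSH-stimulated cAMP accumulation was quantified by homogeneous time-resolved FRET in TSHR-transfected HEK293 cells. Agonist: TSH, 4 nM final (EC80).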

[17] = Validation screen for small molecules that induce genotoxicity in human embryonic kidney (HEK293T) cells expressing luciferase-tagged ELG1 (AID 493106); further: 0% is about no effect
Summary of the method: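 Luminescence from an ELG1-luciferase fusion serves as the read-out, rising when genetic stress elevates ELG1 protein. HEK293T reporter cells (2,000 per well) received 23 nL compound, incubated 16 hr at 37 °C, then ONE-Glo for 30 min at room temperature.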

[18] = molecular target: ATPase family AAA domain-containing protein 5 (Homo sapiens) (UniProt Q96QE3); test: Validation screen for small molecules that inhibit ELG1-dependent DNA repair in human embryonic kidney (HEK293T) cells expressing luciferase-tagged ELG1 (AID 493107);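 further: cells co-treated with the DNA-damaging agent 5-fluorouridine alongside compound; on the % scale 0 is the no-effect control and ±100 the full control effect; inhibitors lower the ELG1-luciferase luminescence signal; nearly all actives have a fitted effect of over 70% in size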
Summary of the method: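 Luminescence from ONE-Glo, developed 30 min at room temperature, served as read-out of ELG1-luciferase levels. Beforehand, reporter HEK293T cells received 5-fluorouridine plus test compound for 16 hr at 37 °C.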

[19] = molecular target: Thyrotropin-releasing hormone receptor (Homo sapiens) (UniProt P34981); test: qHTS for Small Molecule Agonists and Allosteric Enhancers of Human TRH Receptor: Validation Screen for Agonists (AID 493127;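 active means calcium activation more than 3 SD above the typical response in the agonist read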;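 further: intracellular calcium rise by fluo-8 fluorescence before TRH EC20 addition; 0% is about no effect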); conditions: TRH receptor agonist cell assay; at 2 µM; stronger effect = higher value
Summary of the method: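 Cells 2000/well, 10% FCS, 18 h 33.5C/5% CO2 → fluo-8 Ca dye, RT 30 min–1.5 h → FDSS baseline 10 × 1 s → compound added → 230 cycles (1 s/cycle) agonist mode. TRH controls.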

[20] = Nrf2 qHTS screen for inhibitors: Validation (AID 493153; active means well fitted inhibition curve with a large enough effect in the main read-out, with a control signal flat, not every such curve was filed as active); conditions: viability change: measured here: cytotoxicity max response
Summary of the method: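 Luminescence from an ARE-firefly luciferase reporter in A549 cells gives Nrf2 inhibition; an earlier CellTiter-Fluor fluorescent read flags cytotoxicity. Cells in 5% FBS OPTI-MEM received compound dilution series for 18-24 h at 37°C.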

[21] = qHTS for Inhibitors of Cell Surface uPA Generation: Validation Assay (AID 493164); further: 0% is about no effect
Summary of the method: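 RAW 264.7 cells (4000/well) were plated overnight, then exposed for 18 h at 37 C, 5% CO2 to compounds in a 7-point 1:5 titration (2.45 nM–38.3 uM final). Intracellular ATP was read by ATP-Lite luminescence.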

[22] = molecular target: Galactokinase (Homo sapiens) (UniProt P51570); test: qHTS Validation Assay for Inhibitors of Human Galactokinase (GALK) (AID 493189); further: 0% is about no effect
Summary of the method: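 Enzyme activity is inferred from ATP consumption: human GALK phosphorylates galactose (100 uM) using 35 uM ATP for 1 h at room temperature, and luciferase-based Kinase-Glo Plus reports unconsumed ATP.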

[23] = Validation screen for small molecules that induce DNA re-replication in SW480 colon adenocarcinoma cells (AID 504364); further: 0% is about no effect
Summary of the method: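 250 cells/well; compound pinned in; 48 hr, 37 C, 5% CO2; Hoechst added, 40 min; nuclear fluorescence imaged, 405 ex / 500-530 em; re-replication scored as increase in high-intensity nuclei.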

[24] = molecular target: Peptidyl-prolyl cis-trans isomerase NIMA-interacting 1 (Homo sapiens) (UniProt Q13526); test: qHTS Validation Assay to Find Inhibitors of Pin1 (AID 504536; active means well fitted inhibition curve with a large enough effect in the polarisation, with a control signal flat, not every such curve was filed as active; the % refers to the polarisation;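 further: 0% = full Pin1 enzyme wells and -100% = no-enzyme wells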)
Summary of the method: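 Fluorescence polarization competition: compounds (titration) displace HiFluor-488-labeled Pin1-1b peptide from Pin1 (0.3 uM final) in pH 7.5 HEPES buffer with DTT, 10 min at room temperature; %Activity normalized to no-enzyme wells, curves fitted.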

[25] = molecular target: Phosphoglycerate kinase, glycosomal (Trypanosoma brucei brucei) (UniProt P07378); test: qHTS Validation Assay to Find Inhibitors of Phosphoglycerate Kinase (AID 504547);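 further: control wells lack PGK and mark full inhibition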
Summary of the method: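 Inhibition of the enzyme is judged by a Kinase-Glo Plus luminescent signal following a one-hour incubation at room temperature. Because 1,3-BPG is unstable, it is made in situ by GAPDH at 100nM final; no-PGK wells define the baseline.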

[26] = molecular target: phosphoglycerate mutase (Leishmania major) (UniProt Q4Q090); test: qHTS Validation Assay to Find Inhibitors of Phosphoglycerate Mutase (AID 504548); further: on the % scale 0 is the no-effect control and ±100 the full control effect
Summary of the method: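 Lm PGAM 1.25nM final; 100 mM TEA pH 7.6, 5 mM MgCl2, 0.01% Tween-20; 45 min RT; Kinase-GloPlus, 10 min; end-point luminescence. Enzyme-free wells as negative controls.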

[27] = molecular target: Voltage-gated inwardly rectifying potassium channel KCNH2 (Homo sapiens) (UniProt Q12809); test: qHTS Assay for Small Molecule Inhibitors of the Human hERG Channel Activity (AID 588834);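 further: potency means the concentration at half of the fitted maximal effect; lower thallium flux fluorescence means stronger hERG block; nearly all actives have a fitted effect of over 50% in size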
Summary of the method: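 Blockade is seen as reduced FluxOR thallium-flux fluorescence in U2OS cells expressing hERG from a BacMam construct, in Opti-MEM with 2% FCS. Concentration-response data fitted to the Hill equation for AC50.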

[28] = molecular target: Glutaminase kidney isoform, mitochondrial (Homo sapiens) (UniProt O94925); test: qHTS for Inhibitors of Glutaminase (GLS): LOPAC Validation (AID 624146); further: potency means the concentration at half of the fitted maximal effect; nearly all actives have a fitted effect of over 60% in size
Summary of the method: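 Read-out is an Amplex red fluorescence increase coupled through glutamate oxidase and HRP, measured before and after 30 min room-temperature incubation. hKGA is in 45 mM KH2PO4 (pH 8.2) with 0.02% Tween-20; glutamine added as 1mM solution.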

Sequence of DNA repair nuclease/redox regulator APEX1 (Homo sapiens) (P27695 whole entry, looked up): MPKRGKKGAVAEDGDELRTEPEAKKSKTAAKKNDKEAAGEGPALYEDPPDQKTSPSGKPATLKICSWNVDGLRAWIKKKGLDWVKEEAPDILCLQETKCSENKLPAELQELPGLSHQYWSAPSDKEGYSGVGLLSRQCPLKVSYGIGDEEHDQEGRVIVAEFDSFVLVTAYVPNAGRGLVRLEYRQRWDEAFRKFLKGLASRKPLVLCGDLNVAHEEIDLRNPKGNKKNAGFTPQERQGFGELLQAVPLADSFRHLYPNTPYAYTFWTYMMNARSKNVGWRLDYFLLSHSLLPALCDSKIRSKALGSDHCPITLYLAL
Sequence of Beta-2 adrenergic receptor (Homo sapiens) (P07550 whole entry, looked up): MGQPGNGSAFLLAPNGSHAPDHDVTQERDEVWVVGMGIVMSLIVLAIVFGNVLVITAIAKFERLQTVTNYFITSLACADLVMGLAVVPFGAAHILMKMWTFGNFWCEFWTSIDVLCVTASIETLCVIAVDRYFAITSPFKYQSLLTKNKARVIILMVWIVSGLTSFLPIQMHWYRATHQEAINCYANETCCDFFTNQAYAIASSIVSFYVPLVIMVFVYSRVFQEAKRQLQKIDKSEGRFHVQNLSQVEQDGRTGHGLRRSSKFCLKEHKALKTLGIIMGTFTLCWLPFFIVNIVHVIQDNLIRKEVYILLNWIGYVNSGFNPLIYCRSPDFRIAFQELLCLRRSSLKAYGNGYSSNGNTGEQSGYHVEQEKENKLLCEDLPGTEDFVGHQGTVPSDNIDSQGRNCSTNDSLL
Sequence of ATP-dependent DNA helicase Q1 (Homo sapiens) (P46063 whole entry, looked up): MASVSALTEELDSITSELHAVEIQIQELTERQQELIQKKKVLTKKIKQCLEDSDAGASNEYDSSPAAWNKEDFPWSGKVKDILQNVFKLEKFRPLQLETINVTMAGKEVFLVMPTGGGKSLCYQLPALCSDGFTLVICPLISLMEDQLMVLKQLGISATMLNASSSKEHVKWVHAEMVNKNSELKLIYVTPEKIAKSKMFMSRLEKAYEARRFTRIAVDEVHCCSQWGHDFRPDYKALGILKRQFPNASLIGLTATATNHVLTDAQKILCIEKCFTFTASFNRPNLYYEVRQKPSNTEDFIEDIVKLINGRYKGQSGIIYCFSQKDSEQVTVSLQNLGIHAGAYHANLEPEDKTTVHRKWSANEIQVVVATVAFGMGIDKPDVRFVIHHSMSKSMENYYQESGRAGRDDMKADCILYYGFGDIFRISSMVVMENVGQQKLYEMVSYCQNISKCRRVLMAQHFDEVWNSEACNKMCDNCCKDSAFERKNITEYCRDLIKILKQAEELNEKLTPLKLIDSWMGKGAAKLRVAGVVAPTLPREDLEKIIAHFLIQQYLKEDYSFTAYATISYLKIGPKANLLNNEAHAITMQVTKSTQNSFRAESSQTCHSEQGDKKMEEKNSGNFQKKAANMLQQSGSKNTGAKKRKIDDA
Sequence of Thyrotropin-releasing hormone receptor (Homo sapiens) (P34981 whole entry, looked up): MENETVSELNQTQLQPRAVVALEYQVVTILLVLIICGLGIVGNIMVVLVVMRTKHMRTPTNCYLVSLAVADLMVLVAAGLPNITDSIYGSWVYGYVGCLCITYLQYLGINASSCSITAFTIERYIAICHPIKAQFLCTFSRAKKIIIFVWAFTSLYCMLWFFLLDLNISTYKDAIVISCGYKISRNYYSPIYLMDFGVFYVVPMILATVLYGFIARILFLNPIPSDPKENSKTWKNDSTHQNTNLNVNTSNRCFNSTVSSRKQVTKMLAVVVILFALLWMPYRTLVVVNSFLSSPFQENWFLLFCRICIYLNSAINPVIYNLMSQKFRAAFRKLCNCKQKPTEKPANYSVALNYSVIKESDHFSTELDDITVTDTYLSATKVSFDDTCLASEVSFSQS
Sequence of Voltage-gated inwardly rectifying potassium channel KCNH2 (Homo sapiens) (Q12809 whole entry, looked up): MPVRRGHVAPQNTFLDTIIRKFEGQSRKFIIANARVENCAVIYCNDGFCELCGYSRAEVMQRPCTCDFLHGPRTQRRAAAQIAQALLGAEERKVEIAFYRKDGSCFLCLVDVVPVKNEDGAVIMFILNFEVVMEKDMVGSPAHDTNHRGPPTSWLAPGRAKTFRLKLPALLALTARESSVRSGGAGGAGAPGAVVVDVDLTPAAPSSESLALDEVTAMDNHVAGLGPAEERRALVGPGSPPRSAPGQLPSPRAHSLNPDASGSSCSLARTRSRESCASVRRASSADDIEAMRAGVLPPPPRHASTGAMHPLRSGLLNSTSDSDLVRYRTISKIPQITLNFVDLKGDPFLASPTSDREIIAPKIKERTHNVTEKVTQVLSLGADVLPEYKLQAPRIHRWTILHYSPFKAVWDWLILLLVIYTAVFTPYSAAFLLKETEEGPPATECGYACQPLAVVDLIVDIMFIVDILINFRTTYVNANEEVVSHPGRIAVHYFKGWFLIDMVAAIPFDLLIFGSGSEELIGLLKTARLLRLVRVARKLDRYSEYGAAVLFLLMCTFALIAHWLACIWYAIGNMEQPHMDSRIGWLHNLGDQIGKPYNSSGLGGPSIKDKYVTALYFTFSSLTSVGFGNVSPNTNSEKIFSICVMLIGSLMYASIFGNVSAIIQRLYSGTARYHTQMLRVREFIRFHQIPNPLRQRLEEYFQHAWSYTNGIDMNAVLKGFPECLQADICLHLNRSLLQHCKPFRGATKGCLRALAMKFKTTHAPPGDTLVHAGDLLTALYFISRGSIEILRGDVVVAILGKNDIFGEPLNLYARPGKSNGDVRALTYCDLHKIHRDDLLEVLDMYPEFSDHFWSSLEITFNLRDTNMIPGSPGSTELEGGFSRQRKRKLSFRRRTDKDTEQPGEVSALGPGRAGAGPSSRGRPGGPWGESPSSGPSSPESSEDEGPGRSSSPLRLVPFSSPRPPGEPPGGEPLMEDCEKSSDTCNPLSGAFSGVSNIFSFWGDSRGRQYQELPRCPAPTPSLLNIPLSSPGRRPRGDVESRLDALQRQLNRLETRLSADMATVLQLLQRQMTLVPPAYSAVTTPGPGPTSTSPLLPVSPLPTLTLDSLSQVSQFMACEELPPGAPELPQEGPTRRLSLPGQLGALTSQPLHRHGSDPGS
Sequence of phosphoglycerate mutase (Leishmania major) (Q4Q090 1-553): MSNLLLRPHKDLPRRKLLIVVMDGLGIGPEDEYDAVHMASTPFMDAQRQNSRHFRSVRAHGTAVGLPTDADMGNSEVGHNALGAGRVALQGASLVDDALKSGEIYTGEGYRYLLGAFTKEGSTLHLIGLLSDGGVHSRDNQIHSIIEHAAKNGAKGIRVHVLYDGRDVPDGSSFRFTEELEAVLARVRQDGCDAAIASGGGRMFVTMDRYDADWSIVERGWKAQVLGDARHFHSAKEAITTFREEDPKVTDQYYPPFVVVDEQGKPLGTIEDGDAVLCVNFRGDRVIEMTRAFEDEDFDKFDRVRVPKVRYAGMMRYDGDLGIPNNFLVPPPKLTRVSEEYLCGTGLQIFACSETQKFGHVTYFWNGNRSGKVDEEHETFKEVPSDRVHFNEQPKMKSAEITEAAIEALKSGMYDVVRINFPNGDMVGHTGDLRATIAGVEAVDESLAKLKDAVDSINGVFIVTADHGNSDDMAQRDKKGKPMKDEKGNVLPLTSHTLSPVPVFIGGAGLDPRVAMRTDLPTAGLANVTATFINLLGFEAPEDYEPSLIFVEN
Sequence of Galactokinase (Homo sapiens) (P51570 whole entry, looked up): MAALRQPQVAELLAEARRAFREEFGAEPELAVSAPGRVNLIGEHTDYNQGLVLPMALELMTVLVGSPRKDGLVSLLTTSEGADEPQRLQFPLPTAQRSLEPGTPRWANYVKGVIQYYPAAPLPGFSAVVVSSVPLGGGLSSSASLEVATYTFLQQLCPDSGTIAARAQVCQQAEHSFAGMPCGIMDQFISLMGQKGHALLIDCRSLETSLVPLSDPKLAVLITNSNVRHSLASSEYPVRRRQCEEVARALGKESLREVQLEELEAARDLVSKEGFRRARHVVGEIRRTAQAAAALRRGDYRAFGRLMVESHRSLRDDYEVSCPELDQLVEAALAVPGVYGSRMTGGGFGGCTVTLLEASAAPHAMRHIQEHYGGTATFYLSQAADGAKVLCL
Sequence of Thyrotropin receptor (Homo sapiens) (P16473 whole entry, looked up): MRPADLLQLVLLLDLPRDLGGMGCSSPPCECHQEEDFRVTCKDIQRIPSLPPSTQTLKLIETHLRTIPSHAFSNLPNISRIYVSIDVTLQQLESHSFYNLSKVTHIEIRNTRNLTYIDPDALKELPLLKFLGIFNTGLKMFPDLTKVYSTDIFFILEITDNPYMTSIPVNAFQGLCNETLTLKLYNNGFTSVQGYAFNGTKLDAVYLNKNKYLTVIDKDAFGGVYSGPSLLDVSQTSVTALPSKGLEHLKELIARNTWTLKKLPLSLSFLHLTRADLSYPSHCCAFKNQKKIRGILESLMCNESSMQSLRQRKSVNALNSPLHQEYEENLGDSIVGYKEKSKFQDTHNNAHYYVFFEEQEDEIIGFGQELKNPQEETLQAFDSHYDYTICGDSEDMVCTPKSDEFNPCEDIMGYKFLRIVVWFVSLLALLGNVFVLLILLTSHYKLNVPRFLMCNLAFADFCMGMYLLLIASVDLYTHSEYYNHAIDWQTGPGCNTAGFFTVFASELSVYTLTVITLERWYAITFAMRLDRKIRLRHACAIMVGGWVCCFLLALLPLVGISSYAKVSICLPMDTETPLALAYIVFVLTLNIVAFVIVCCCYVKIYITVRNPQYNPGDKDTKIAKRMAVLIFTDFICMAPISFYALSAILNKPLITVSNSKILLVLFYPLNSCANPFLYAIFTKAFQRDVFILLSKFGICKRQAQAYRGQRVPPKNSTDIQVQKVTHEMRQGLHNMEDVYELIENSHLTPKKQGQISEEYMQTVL
Sequence of Flap endonuclease 1 (Homo sapiens) (P39748 whole entry, looked up): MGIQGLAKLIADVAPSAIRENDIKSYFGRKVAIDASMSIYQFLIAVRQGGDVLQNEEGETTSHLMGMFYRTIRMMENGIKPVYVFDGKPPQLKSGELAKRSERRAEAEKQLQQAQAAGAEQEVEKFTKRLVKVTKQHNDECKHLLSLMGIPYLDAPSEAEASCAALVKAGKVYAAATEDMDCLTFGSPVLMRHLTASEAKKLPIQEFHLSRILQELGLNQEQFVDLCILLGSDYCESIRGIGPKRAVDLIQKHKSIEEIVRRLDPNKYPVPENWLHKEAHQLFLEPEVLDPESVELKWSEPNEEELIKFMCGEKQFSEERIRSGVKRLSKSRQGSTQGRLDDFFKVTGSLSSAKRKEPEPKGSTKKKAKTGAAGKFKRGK

Oc1cc2c(c(Cl)c1O)CCNCC2c1ccccc1 (centres undefined)
active: Potency [27] 2820 nM | Potency [28] 1120 nM
inactive: outcome [1] | Potency [2] | Potency [3] | Potency [4] | outcome [5] | outcome [6] | Potency [7] | Potency [8] | Potency [9] | outcome [10] | outcome [11] | outcome [12] | Potency [13] | Potency [14] | outcome [15] | outcome [16] | Potency [17] | Potency [18] | activation [19] 2.25% | outcome [20] | outcome [21] | outcome [22] | outcome [23] | Potency [24] | Potency [25] | outcome [26]
-3.92%: viability change [20]
